From the supplement of paper PMC6658780
Where a name gives a salt, the structure may show the parent alone. ± gives the standard deviation of the averaged measurements.

System: Escherichia coli ATCC BAA-2469
Assay: percent growth inhibition of drug + antibiotic vs DMSO control; higher = more growth inhibition
Description: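 Prestwick drugs tested at 20 uM and 7 uM with an antibiotic at 0.125x MIC (16 mg/L when MIC >128 mg/L) against E. coli ATCC BAA-2469 (NDM-1) in CAMHB, 384-well plates, duplicate runs. Percent growth inhibition was computed from OD600 (24 h minus 0 h) relative to DMSO wells. Drug + DMSO-only wells are also given. […]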

[1] = antibiotic (0.125x MIC): ciprofloxacin, 7 µM
[2] = antibiotic (0.125x MIC): ciprofloxacin, 20 µM
[3] = antibiotic (0.125x MIC): gentamicin, 7 µM
[4] = antibiotic (0.125x MIC): gentamicin, 20 µM
[5] = antibiotic (0.125x MIC): meropenem, 7 µM
[6] = antibiotic (0.125x MIC): meropenem, 20 µM

`Oc1c(I)cc(Cl)c2cccnc12` [Clioquinol] showed a percent growth inhibition [1] of 7.92 ± 1.7%, a percent growth inhibition [2] of 61.08 ± 0.34% and a percent growth inhibition [3] of 12.9 ± 5.2%. It also gave a percent growth inhibition [4] of 88.9 ± 10% and a percent growth inhibition [5] of 7.81 ± 2.7%.

For `Nc1nc(F)nc2c1ncn2[C@@H]1O[C@H](CO)[C@@H](O)[C@@H]1O` [Fludarabine], the percent growth inhibition [1] was 36.5 ± 11%, the percent growth inhibition [2] was 58.8 ± 3.8% and the percent growth inhibition [3] was 31.6 ± 1.3%. It also gave a percent growth inhibition [4] of 65.8 ± 12%, a percent growth inhibition [5] of 28.2 ± 5.7% and a percent growth inhibition [6] of 64.4 ± 8%.

With `COC(=O)N/N=C/c1c[n+]([O-])c2ccccc2[n+]1[O-]` [Carbadox] the percent growth inhibition [1] was 35.21 ± 0.15%, the percent growth inhibition [2] was 68.9 ± 6.1% and the percent growth inhibition [3] was 46.5 ± 17%. The percent growth inhibition [4] was 85 ± 3.9%, the percent growth inhibition [5] was 39.9 ± 16% and the percent growth inhibition [6] was 78.3 ± 7.7%.

In the case of `Nc1ccn([C@@H]2O[C@H](CO)[C@@H](O)C2(F)F)c(=O)n1` [Gemcitabine], the percent growth inhibition [1] is reported as 23.1 ± 11%.

`N=C(NCCCCCCNC(=N)NC(=N)Nc1ccc(Cl)cc1)NC(=N)Nc1ccc(Cl)cc1` [Chlorhexidine] was tested, and the percent growth inhibition [2] was 103 ± 3.8%, the percent growth inhibition [4] was 112 ± 19% and the percent growth inhibition [6] was 99.2 ± 1.6%.

Work on `NS(=O)(=O)c1cc2c(cc1C(F)(F)F)NC(Cc1ccccc1)NS2(=O)=O` (centres undefined) [Bendroflumethiazide] yielded a percent growth inhibition [3] of -0.966 ± 1.2%.

`CO[C@H]1/C=C/O[C@@]2(C)Oc3c(C)c(O)c4c(c3C2=O)C2=NC3(CCN(CC(C)C)CC3)NC2=C(NC(=O)/C(C)=C\C=C\[C@H](C)[C@H](O)[C@@H](C)[C@@H](O)[C@@H](C)[C@H](OC(C)=O)[C@@H]1C)C4=O` [Rifabutin] showed a percent growth inhibition [3] of 86.11 ± 0.8%, a percent growth inhibition [4] of 114 ± 20% and a percent growth inhibition [5] of 97.8 ± 1.9%. It also gave a percent growth inhibition [6] of 111 ± 12%.

`NC(=O)N/N=C/c1ccc([N+](=O)[O-])o1` [Nitrofural] showed a percent growth inhibition [3] of 8.48 ± 6.7% and a percent growth inhibition [5] of 4.64 ± 4%.

`CC1CS(=O)(=O)CCN1/N=C/c1ccc([N+](=O)[O-])o1` (centres undefined) [Nifurtimox] gave a percent growth inhibition [4] of 2.95 ± 0.97%.

For `CC1=C(/C=C/C(C)=C/C=C/C(C)=C\C(=O)O)C(C)(C)CCC1` [Isotretinoin], the percent growth inhibition [4] was 12.7 ± 20%.

`Cc1cc(N)c2ccccc2[n+]1CCCCCCCCCC[n+]1c(C)cc(N)c2ccccc21` [Dequalinium dichloride] showed a percent growth inhibition [5] of -1.34 ± 1.8% and a percent growth inhibition [6] of 34.5 ± 0.8%.

Molecule `CCCCCCCCNC(C)C(O)c1ccc(SC(C)C)cc1` (centres undefined) [Suloctidil] has a percent growth inhibition [5] of 1.25 ± 3.5%.

`Nc1nc(=S)c2ncn([C@@H]3O[C@H](CO)[C@@H](O)[C@H]3O)c2[nH]1` [Thioguanosine] gave a percent growth inhibition [5] of 34.2 ± 1.9% and a percent growth inhibition [6] of 81.6 ± 9.8%.

`CCC[C@@H]1C[C@@H](C(=O)N[C@@H]([C@H]2O[C@H](SC)[C@H](O)[C@@H](O)[C@H]2O)[C@H](C)Cl)N(C)C1` [Clindamycin hydrochloride] showed a percent growth inhibition [5] of 13.3 ± 0.73% and a percent growth inhibition [6] of 42.6 ± 12%.

`CCCCCCCCCCCCCCCC[N+](C)(C)CCN(Cc1ccc(OC)cc1)c1ncccn1` [Thonzonium bromide] showed a percent growth inhibition [5] of -2.72 ± 5.5% and a percent growth inhibition [6] of 34.1 ± 20%.
